# Rab9 prom act – qHTS Assay for Rab9 Promoter Activators; 320,000 tested, 2.8% active; Huh7 Rab9 promoter-luciferase reporter, luminescence, 24 h; AID 485297, 2010; Potency, µM (doses to about 9.22 µM), inactives show at the highest dose activation, negative = inhibition, actives largely listed as activators; also: % of control where 0% means no effect; nearly all actives have a fitted effect of over 60% in size
#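 Luciferase signal after 10 min detection reagent at ambient indicates Rab9 promoter upregulation; stably transfected Huh7 cells were treated 24 h with compound in DMSO at 37 °C, 5% CO2.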
# NPC1 promoter act – qHTS Assay for NPC1 Promoter Activators; Huh7 NPC1 promoter luciferase reporter, 24 h; Potency, µM (titrated, usually from 9.22 µM), inactives show top-dose activation, hits mostly activators; 320,000 tested, 2.4% active; also: % of control where 0% means no effect; nearly all actives have a fitted effect of over 60% in size
#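 Compounds in DMSO were transferred onto Huh7 NPC1-luciferase reporter cells pre-incubated 2 h; after 24 h at 37 °C, Amplite reagent was dispensed and luminescence recorded 10 min later.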
# p53 reactivator – qHTS assay for re-activators of p53 using a Luc reporter. H1299 p53-A138V BP100-luciferase reporter, luminescence, 24 h. Potency, µM (highest dose often 92.2 µM), for the others: top-dose activity change, positive = activation, actives largely listed as activators. 320,000 tested, 0.063% active; also: % of control where 0% means no effect; nearly all actives have a fitted effect of over 45% in size
#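 H1299 (p53-null), stable ts p53-A138V + BP100-Luc; 1000 cells/well, Opti-MEM/10% FBS; cpd 4 pt, 1:5; 24 h, 37 deg C, 5% CO2; detection reagent 10 min RT; luminescence.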
# SMN2 splice up – qHTS Assay for Enhancers of SMN2 Splice Variant Expression; HEK293 SMN2-luciferase splicing reporter, luminescence, 30-36 h; Potency, µM (doses to about 46.1 µM), without a hit: at the highest dose activity change, positive = activation, actives largely listed as activators; 210,000 tested, 2.8% active; also: % of control where 0% means no effect; nearly all actives have a fitted effect of over 55% in size
#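 HEK293 cells carry an SMN2 […]–luciferase reporter in which exon 7 inclusion puts luciferase in frame. Cells were plated 10-12 h before compound addition, then incubated 30-36 h at 37C. ONE-Glo luminescence was read; sodium butyrate at 4.5 mM final served as control.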
# ELG1 genotox – qHTS screen for small molecules that induce genotoxicity in human embryonic kidney (HEK293T) cells expressing luciferase-tagged ELG1 | HEK293T ELG1-luciferase reporter, luminescence, 16 h | Potency, µM (series often up to 46 µM), for inactives: at the highest dose activity change, positive = activation, actives largely listed as activators | 330,000 tested, 1.3% active; also: % of control where 0% means no effect; nearly all actives have a fitted effect of over 60% in size
#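 Luminescence read-out: rising ELG1-luciferase signal, reflecting elevated ELG1 protein under genetic stress, flags genotoxic compounds. Cells were treated for 16 hr at 37 °C before ONE-Glo detection.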
# FLuc counter – qHTS profiling assay for firefly luciferase inhibitor/activator using purifed enzyme and Km concentrations of substrates (counterscreen for miR-21 project); AID 588342, 2011; purified FLuc, Km substrates, luminescence inhibition; Potency, µM (doses to about 57.5 µM), for the others: at the top dose activity change, negative = inhibition, actives largely listed as inhibitors; Luciferin 4-monooxygenase (Photinus pyralis), P08659; 360,000 tested, 6.9% active;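 also: plate controls were vehicle for no effect and reference inhibitor for full effect; nearly all actives have a fitted effect of over 55% in size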
# Target sequence (P08659 whole entry, looked up): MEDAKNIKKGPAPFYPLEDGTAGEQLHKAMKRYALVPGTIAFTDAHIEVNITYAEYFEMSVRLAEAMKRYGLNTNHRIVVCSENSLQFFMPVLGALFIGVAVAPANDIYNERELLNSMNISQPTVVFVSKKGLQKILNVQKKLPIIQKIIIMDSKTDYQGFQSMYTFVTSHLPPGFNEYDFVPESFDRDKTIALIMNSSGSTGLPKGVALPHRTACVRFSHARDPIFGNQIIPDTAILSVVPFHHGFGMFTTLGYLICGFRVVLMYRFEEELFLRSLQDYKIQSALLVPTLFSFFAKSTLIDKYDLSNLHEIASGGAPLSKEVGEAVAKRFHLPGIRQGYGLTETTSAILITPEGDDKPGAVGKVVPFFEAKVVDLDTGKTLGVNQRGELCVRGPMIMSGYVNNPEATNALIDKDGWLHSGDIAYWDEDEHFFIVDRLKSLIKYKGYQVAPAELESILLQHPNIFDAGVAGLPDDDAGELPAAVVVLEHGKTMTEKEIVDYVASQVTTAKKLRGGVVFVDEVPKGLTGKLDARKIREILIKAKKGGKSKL
#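 Purified P. pyralis luciferase (10nM final) with 10uM D-luciferin and 10uM ATP (Km levels) in 50mM Tris acetate pH 7.5, 10mM Mg acetate, 0.01% Tween-20, 0.05% BSA; qHTS 6-point titration, ~60 µM downward; luminescence read.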
# An asterisk follows results filed as active; ? = inconclusive; . = not tested or not shown; [ ] = another dose, or the depositor's remark. An excerpt weighted towards active compounds, which were near 7.3% of everything screened. Calls follow the shape of the dose curve; as a rule, active = well fitted curve in the direction sought with a large enough effect; inconclusive = small, poorly fitted or top-dose-only effect, or another doubt; inactive = no such curve, though single readings can be large; an effect the other way counts as inactive or inconclusive. Potency is read from the fitted curve at half-maximal effect.
SMILES,Rab9 prom act,NPC1 promoter act,p53 reactivator,SMN2 splice up,ELG1 genotox,FLuc counter
COc1cc(NC(=O)c2cc(C3CC3)nc3c2c(C)nn3-c2ccc(C)cc2)cc(OC)c1,.,.,.,.,.,-6%
O=C(c1cc2ccccc2o1)N1CCCC1,12%,1%,6%,.,13%,-18%
COc1ccccc1C(=O)Nc1ccc2c(c1)nc(CCNC(C)=O)n2C,?,?,?,?,?,15µM*
Cc1ccc2nc3ccc(N4CCCCCCC4)nn3c(=O)c2c1,?,?,59%,?,10%,5.4µM*
Cc1ccc(C(=O)OCC(=O)N2CCNC2=O)c(C)c1,?,?,14%,.,?,21µM*
CCC(CO)n1c(=S)[nH]c2cc(OC)c(OC)cc2c1=O (configuration not stated),1%,-4%,-2%,6%,-8%,4%
CN1CCN(C2=C(Cl)C(=O)N(Cc3ccccc3)C2=O)CC1,0%,5%,20µM*,7%,0%,0%
CCCn1nc2cc(C(=O)NCCc3cccs3)ccc2c1OCC,?,?,2%,16µM*,15%,?
CN(C(=O)COC(=O)c1ccc(Cl)c(S(=O)(=O)N2CCCCC2)c1)C1(C#N)CCCCC1,-8%,-2%,-5%,.,0%,-15%
CN(C)C[C@H]1CCC2=C(C1=O)C(c1ccc(Cl)c(Cl)c1)C1=C(CC[C@H](CN(C)C)C1=O)O2,.,.,.,-43%[9.22 µM],.,.
COc1cccc2cc(CC(=O)c3ccccc3)c(=O)oc12,?,?,12%,.,11%,17µM*
CC(Sc1ncc(S(=O)(=O)c2ccc(C(C)C)cc2)c(N)n1)C(=O)Nc1ccccc1 (configuration not stated),.,.,.,.,.,0%
O=C(CN1C(=O)/C(=C/c2cccc(Cl)c2)SC1=S)NC1C=CS(=O)(=O)C1 (configuration not stated),-1%,-1%,0%,.,9%,2.7µM*
O=C(N/N=C/c1ccc2nccnc2c1)c1ccncc1,0%,-8%,5%,.,-1%,?
Cc1cc(C)c(OCCOCCn2c(-c3ccc(Cl)cc3)nc3ccccc3c2=O)c(C)c1,.,.,.,1%,.,-3%
N#Cc1ccsc1NC(=O)CCc1ccccc1,?,0%,0%,13µM*,?,15µM*
CCc1ccc(-c2cc3c(N4CCN(c5ccccc5)CC4)nccn3n2)cc1,.,.,.,14µM*,.,19µM*
CC(O)CNc1nc2sc3c(c2c(=O)n1Cc1ccco1)CCCCC3 (configuration not stated),30%,?,3%,.,11%,17µM*
O=C(Nc1cccc(NC(=O)c2cccs2)c1)c1ccc(F)cc1,-4%[1.84 µM],0%,0%,.,-5%,21µM*
CCOc1ccc(C2=CC(c3cc(Br)ccc3F)n3ncnc3N2)cc1Cl (configuration not stated),.,.,.,.,.,-2%
Cc1ccc(C(=O)Oc2ccc3c(c2)ncn3C)cc1,-16%,4%,19%,.,5%,3µM*
CC(C)CNS(=O)(=O)c1cc(C(=O)N2CCOCC2)c(Cl)cc1Cl,-3%,-3%,-1%,-4%,-3%,6%
CCc1ccccc1NC(=O)CN1C(=O)COc2ccc(S(=O)(=O)N3CCCCCC3)cc21,.,.,.,.,.,-1%
Cc1ccc(NC(=O)c2nnn(-c3cc(C)cc(C)c3)c2N)cc1,-5%[1.84 µM],16%,6%,-7%,4%,?
O=C(COc1ccc(-c2ccccc2)cc1)Nc1cccnc1,-3%,-12%,9%,.,17%,5.4µM*
SMILES,Rab9 prom act,NPC1 promoter act,p53 reactivator,SMN2 splice up,ELG1 genotox,FLuc counter
O=C(O)c1coc2ccccc12,4%,-5%,-6%,.,-7%,2%
Cc1ccc(-c2ccc(=O)n(CC(=O)Nc3ccc(C(C)C)cc3)n2)cc1,.,.,.,-2%,.,?
Oc1ccc(/C=N/n2c(-c3ccco3)csc2=Nc2cccnc2)c(O)c1,-18%,-1%,-16%,-28%,7%,?
COc1ccccc1C(=O)Nc1ccc2c(c1)OCO2,2.5µM*,?,?,18%,15µM*,13µM*
Cc1ccc(N=Cc2c(O)[nH]c3ccccc23)c([N+](=O)[O-])c1,0.56µM*,?,6%,22%,?,?
CC(=O)Oc1ccc(N(C(C)=O)S(=O)(=O)c2ccc(C)cc2C)c2ccccc12,10%,-1%,.,.,-11%,-2%
O=C(Nc1nc(-c2ccc(Cl)s2)cs1)c1ccccc1,29%,14%,-13%,-25%,11%,27µM*
CC(C)[C@@H](CC(=O)N[C@@H]1CCCC[C@H]1C(=O)N[C@H](CC(=O)N[C@@H](CCC(=O)O)CC(=O)O)Cc1c[nH]c2ccccc12)NC(=O)C[C@H](Cc1c[nH]c2ccccc12)NC(=O)[C@@H]1CNCC[C@H]1N,.,.,.,3%,.,.
CCn1c(SCC(=O)Nc2ccc3c(c2)OCCO3)nnc1-c1c[nH]c2ccccc12,-3%,-2%,4%,.,1%,13µM*
COc1ccc(OC)c(NC(=O)C2CCCN(S(=O)(=O)c3ccc4[nH]c(=O)ccc4c3)C2)c1 (configuration not stated),.,.,.,.,.,3%
COc1ccc(C(=O)Nc2cccc(C(=O)NCc3ccco3)c2)cc1,17%,18%,-2%,.,2%,12µM*
COC(=O)c1cccc(COC(=O)c2ccc(N(C)C)cc2)c1,?,25%,-7%,?,3%,?
COc1cccc(CC(NC(C)=O)C(=O)NC2CCN(S(=O)(=O)c3ccc(F)cc3)CC2)c1OC (configuration not stated),-8%,-10%,-2%,.,2%,1%
O=C(NNC(=S)NC(=O)c1ccccc1)c1ccc(O)cc1,-2%,-3%,12%,.,-8%,3%
CSc1cccc(NC(=O)Cn2c3ncccc3c(=O)n2-c2ccc(C)cc2)c1,.,.,.,.,.,-4%
O=[N+]([O-])c1cc(/C=N/Nc2nc(N3CCCCC3)nc(N3CCCCC3)n2)ccc1O,1%,-2%,-13%,?,2%,15µM*
